Assay results taken from the supplement of paper PMC10849652.
About 7,900 targets were measured; listed, in parts, are those with a hit and a random draw of the rest. About 0.6% of all pairs of compound and target were hits. A number with no mark means an inactive call.

Columns and labels:
Assay in all cases: log2 fold change, soluble protein after heating vs DMSO (PISA); higher = thermal stabilisation; K562 cells, 10 uM, 30 min; active = over 0.2 and 3.5 SD of the protein, either way, in both replicates (recomputed)
erlotinib = compound: C#Cc1cccc(Nc2ncnc3cc(OCCOC)c(OCCOC)cc23)c1 [erlotinib]
Outline: (§1)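 For each measurement, 10 μM compound was applied for 30 min to K562 cells at 2×10^6 cells/mL. Aliquots were heated for 3 min across 48°C-58°C, pooled, and extracted in PBS with 0.5% NP-40 at 4°C; the supernatant after 21,000xg for 90 min was soluble protein. This was quantified by TMTpro 16plex LC-MS/MS with channel sums equalised, and thermal stability was reported relative to control samples from duplicates, on a log2 fold-change scale.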

[1] = compound: C/C(=N\NC(=O)C1=CC(=CC=C1)S(=O)(=O)N2CCOCC2)/C3=C(C=CC(=C3)Cl)O
Outline: as §1

[2] = compound: C1=CC(=C(C=C1Cl)C2=NC3=NC=CN=C3C(=N2)NC4=CC=NC=C4)F
Outline: as §1

[3] = compound: C1=CC(=CC=C1C2=NC3=C(N2)C=C(C=C3)C(=O)N)OC4=CC=C(C=C4)Cl
Outline: as §1

[4] = compound: C1=CC2=C(C=CC(=C2)/C=C\3/C(=O)NC(=NCC4=CC=CS4)S3)N=C1
Outline: as §1

[5] = compound: C1=CC2=NC=CN=C2C=C1/C=C/3\C(=O)NC(=O)S3
Outline: as §1

[6] = compound: C1=CC=C(C=C1)C2=NC(=C(N2)C3=CC=NC=C3)C4=CC(=C(C=C4)Cl)O
Outline: as §1

[7] = compound: C1=CC=C2C(=C1)C3=NNC4=CC=CC(=C43)C2=O
Outline: as §1

[8] = compound: C1CCN(C1)C(=O)NC2=CC=CC(=C2)NC3=NC=C(C(=N3)NCCC4=CN=CN4)Br
Outline: as §1

[9] = compound: C1CN(CCC1(CC2=CC=C(C=C2)Cl)N)C3=NC=NC4=C3C=CN4
Outline: as §1

IRAK-1-4 Inhibitor I = compound: C1COCCN1CCN2C3=CC=CC=C3N=C2NC(=O)C4=CC(=CC=C4)[N+](=O)[O-] [IRAK-1-4 Inhibitor I]
Outline: as §1

ibrutinib = compound: C=CC(=O)N1CCC[C@@H](n2nc(-c3ccc(Oc4ccccc4)cc3)c3c(N)ncnc32)C1 [ibrutinib]
Outline: as §1

[10] = compound: CC(=O)c1cnc2ccc(-c3cc(Cl)c(O)c(Cl)c3)nc2c1N[C@H]1CC[C@H](CN(C)C)CC1
Outline: as §1

ralimetinib = compound: CC(C)(C)Cn1c(N)nc2ccc(-c3[nH]c(C(C)(C)C)nc3-c3ccc(F)cc3)nc21 [ralimetinib]
Outline: as §1

[11] = compound: CC(C)(O)CC(=O)NCCn1ccc2ncnc(Nc3ccc(Oc4cccc(C(F)(F)F)c4)c(Cl)c3)c21
Outline: as §1

[12] = compound: CC(C)C1=C2N=C(C=C(N2N=C1)NCC3=CC=CC=C3)NCCCCCCN
Outline: as §1

[13] = compound: CC(C)C[C@@H](C=O)NC(=O)[C@H](CC(C)C)NC(=O)[C@H](CC(C)C)NC(=O)OCc1ccccc1
Outline: as §1

pinometostat = compound: CC(C)N(C[C@H]1O[C@@H](n2cnc3c(N)ncnc32)[C@H](O)[C@@H]1O)[C@H]1C[C@@H](CCc2nc3cc(C(C)(C)C)ccc3[nH]2)C1 [pinometostat]
Outline: as §1

[14] = compound: CC1=C(C(CC(=O)N1)C2=CC=C(C=C2)C(F)(F)F)C(=O)NC3=C(C=C4C(=C3)C=NN4)F
Outline: as §1

[15] = compound: CC1=C(C2=C(C=C1)C(=O)C3=CC=CC=C3N2CCCN)C
Outline: as §1

Chain of UniProt O14974 (O14974 whole entry, looked up): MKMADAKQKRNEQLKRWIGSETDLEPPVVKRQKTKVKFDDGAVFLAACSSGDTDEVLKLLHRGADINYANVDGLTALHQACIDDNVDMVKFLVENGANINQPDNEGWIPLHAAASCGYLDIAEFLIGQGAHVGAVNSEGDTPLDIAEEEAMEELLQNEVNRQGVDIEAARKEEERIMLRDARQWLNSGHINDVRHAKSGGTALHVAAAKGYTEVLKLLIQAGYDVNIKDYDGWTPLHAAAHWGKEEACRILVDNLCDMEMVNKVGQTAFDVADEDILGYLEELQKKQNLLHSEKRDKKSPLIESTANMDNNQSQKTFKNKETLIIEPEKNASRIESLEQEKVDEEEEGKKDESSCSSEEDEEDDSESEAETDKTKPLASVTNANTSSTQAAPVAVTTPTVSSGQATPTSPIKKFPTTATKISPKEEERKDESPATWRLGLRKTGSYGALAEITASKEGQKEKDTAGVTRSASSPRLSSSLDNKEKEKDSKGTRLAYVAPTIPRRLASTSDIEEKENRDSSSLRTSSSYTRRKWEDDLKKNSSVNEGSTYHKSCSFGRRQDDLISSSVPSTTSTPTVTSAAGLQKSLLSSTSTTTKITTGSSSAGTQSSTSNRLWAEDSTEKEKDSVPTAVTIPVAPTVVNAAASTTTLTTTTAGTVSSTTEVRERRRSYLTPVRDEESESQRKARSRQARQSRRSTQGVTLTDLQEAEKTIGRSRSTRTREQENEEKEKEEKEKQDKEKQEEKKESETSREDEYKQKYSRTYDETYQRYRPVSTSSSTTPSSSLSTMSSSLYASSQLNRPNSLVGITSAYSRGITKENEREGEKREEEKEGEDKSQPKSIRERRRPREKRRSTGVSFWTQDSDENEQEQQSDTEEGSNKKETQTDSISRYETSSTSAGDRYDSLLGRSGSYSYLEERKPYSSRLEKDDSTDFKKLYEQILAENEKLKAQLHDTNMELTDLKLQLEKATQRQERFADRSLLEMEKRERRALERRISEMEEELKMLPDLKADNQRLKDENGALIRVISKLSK
Chain of UniProt Q8TBX8 (Q8TBX8 whole entry, looked up): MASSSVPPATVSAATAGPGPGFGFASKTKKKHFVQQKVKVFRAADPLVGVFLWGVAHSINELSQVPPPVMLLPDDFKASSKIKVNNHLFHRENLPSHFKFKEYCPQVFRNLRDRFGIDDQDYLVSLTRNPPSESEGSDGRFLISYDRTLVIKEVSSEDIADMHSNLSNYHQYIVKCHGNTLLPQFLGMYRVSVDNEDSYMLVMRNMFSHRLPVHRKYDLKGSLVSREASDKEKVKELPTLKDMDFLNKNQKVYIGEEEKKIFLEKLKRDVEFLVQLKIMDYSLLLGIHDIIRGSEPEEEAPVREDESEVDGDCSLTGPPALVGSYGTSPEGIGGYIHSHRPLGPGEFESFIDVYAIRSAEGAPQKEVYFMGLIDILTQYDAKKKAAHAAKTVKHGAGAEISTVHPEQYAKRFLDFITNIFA
Chain of UniProt P48556 (P48556 whole entry, looked up): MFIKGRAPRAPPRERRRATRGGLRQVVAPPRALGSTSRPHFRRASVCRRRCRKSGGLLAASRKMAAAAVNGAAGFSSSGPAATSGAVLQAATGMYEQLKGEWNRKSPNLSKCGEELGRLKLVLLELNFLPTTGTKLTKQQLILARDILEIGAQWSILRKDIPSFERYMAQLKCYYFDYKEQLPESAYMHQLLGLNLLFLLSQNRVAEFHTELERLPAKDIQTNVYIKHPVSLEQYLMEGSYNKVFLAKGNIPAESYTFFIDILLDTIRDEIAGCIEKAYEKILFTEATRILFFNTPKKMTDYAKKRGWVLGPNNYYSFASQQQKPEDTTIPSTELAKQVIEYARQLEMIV
Chain of UniProt O00231 (O00231 whole entry, looked up): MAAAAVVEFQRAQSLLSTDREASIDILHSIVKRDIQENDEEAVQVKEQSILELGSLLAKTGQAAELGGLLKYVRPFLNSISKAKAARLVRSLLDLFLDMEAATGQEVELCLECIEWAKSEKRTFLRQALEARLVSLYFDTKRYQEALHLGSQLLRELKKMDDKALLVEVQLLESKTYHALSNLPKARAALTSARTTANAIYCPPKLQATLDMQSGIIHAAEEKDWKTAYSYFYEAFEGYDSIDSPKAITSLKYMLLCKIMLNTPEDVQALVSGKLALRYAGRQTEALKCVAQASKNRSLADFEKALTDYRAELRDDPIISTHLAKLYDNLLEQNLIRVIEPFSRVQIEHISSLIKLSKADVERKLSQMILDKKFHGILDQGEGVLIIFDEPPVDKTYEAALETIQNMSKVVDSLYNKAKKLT
Chain of UniProt O60925 (O60925 whole entry, looked up): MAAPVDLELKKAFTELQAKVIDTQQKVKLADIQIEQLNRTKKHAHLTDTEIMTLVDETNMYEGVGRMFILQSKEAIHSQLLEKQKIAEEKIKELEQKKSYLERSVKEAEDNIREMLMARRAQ
Chain of UniProt P62136 (P62136 whole entry, looked up): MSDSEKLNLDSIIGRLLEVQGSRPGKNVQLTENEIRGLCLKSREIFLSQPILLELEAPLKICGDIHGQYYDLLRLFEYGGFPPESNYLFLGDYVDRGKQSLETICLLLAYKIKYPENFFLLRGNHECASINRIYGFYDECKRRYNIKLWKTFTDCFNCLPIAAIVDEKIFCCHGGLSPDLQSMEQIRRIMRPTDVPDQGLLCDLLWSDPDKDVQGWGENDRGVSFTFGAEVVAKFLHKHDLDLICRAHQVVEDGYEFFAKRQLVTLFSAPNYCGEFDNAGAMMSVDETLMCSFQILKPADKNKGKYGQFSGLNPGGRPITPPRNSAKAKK
Chain of UniProt Q9Y5Y5 (Q9Y5Y5 whole entry, looked up): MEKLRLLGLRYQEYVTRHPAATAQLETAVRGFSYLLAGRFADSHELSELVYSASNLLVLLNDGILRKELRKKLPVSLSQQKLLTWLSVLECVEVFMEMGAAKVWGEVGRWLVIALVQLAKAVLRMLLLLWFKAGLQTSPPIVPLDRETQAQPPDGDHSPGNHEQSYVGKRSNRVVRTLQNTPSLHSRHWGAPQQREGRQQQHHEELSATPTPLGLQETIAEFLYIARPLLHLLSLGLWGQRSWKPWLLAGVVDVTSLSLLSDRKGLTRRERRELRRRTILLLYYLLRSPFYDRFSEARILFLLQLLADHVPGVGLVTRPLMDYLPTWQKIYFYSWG
Chain of UniProt Q16513 (Q16513 whole entry, looked up): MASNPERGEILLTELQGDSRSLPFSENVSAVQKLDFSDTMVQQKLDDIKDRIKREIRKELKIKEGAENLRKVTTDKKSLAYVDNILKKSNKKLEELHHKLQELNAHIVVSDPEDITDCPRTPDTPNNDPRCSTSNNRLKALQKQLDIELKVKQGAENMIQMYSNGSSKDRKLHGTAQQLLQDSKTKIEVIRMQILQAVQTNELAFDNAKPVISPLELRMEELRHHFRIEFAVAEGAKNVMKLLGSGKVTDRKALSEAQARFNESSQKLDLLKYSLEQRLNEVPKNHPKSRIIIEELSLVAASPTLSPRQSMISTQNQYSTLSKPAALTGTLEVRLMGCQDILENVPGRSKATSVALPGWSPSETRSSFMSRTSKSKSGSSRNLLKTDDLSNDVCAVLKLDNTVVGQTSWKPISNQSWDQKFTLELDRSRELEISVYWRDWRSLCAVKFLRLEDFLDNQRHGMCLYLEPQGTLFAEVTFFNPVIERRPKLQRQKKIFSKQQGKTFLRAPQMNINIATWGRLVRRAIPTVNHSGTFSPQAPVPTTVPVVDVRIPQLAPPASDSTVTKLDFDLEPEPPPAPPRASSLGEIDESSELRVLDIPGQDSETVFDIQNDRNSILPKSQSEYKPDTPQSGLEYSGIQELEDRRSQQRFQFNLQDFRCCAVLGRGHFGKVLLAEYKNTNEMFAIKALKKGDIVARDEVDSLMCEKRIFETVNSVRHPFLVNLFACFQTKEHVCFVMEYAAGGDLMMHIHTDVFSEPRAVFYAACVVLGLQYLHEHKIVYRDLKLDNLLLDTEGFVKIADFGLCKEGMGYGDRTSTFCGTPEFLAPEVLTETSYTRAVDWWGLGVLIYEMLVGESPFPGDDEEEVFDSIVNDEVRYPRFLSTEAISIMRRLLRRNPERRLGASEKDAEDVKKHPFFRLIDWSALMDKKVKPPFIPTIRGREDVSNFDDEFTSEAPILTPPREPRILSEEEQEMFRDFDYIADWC

Target | log2 fold change (erlotinib) | log2 fold change [1] | log2 fold change [2] | log2 fold change [3] | log2 fold change [4] | log2 fold change [5] | log2 fold change [6] | log2 fold change [7] | log2 fold change [8] | log2 fold change [9] | log2 fold change (IRAK-1-4 Inhibitor I) | log2 fold change (ibrutinib) | log2 fold change [10] | log2 fold change (ralimetinib) | log2 fold change [11] | log2 fold change [12] | log2 fold change [13] | log2 fold change (pinometostat) | log2 fold change [14] | log2 fold change [15]
PPP1R12A (UniProt O14974) | 0.004 | 0.044 | 0.023 | 0.023 | -0.188 | 0 | 0.035 | -0.067 | -0.074 | -0.485 (active) | -0.013 | -0.022 | -0.666 (active) | 0 | 0 | -0.119 | -0.014 | -0.003 | -0.514 (active) | -0.01
PPP1CA (UniProt P62136) | 0.026 | -0.002 | -0.015 | -0.006 | 0.036 | -0.005 | 0.001 | -0.03 | -0.004 | 0.009 | 0.041 | -0.02 | -0.018 | -0.012 | 0.007 | 0.015 | 0.009 | -0.071 | -0.013 | -0.007
PRKD2 isoform 3 (UniProt Q9BZL6) | 0.04 | 0.214 | 0.022 | 0.055 | 0.003 | 0.004 | -0.126 | -0.347 | -0.04 | -0.075 | -0.046 | -0.057 | -1.03 (active) | 0.089 | -0.302 | -0.216 | 0.074 | 0.056 | 0.192 | -0.087
PSMD11 (UniProt O00231) | -0.097 | -0.023 | -0.039 | 0.007 | -0.035 | -0.035 | 0.058 | 0.047 | -0.033 | -0.026 | -0.048 | 0 | 0.086 | 0.076 | 0 | -0.001 | -0.263 (active) | 0.029 | 0.011 | 0.037
PIP4K2C (UniProt Q8TBX8) | 0.482 | -0.063 | 0.023 | -0.129 | 0.059 | 0.575 | 0.139 | 0.21 | 0.493 | -0.025 | 0.607 | 0.064 | 1.48 (active) | -0.019 | -0.14 | 0.095 | 0.003 | -0.006 | -0.106 | 0.018
PFDN1 (UniProt O60925) | -0.018 | 0.012 | 0.263 | 0.07 | 0.056 | 0.063 | 0.137 | 0.047 | -0.091 | -0.057 | -0.187 | -0.119 | -0.002 | -0.141 | -0.031 | 0.062 | -0.13 | -0.175 | -0.021 | 0.254
PSMD2 (UniProt Q13200) | -0.095 | -0.095 | -0.042 | -0.001 | -0.043 | -0.024 | 0.007 | 0.016 | 0.005 | -0.021 | -0.08 | -0.035 | 0.039 | 0.018 | 0.021 | 0.039 | -0.296 (active) | 0.019 | 0.04 | -0.036
PSMD1 (UniProt Q99460) | -0.08 | -0.074 | 0.028 | 0.021 | -0.061 | -0.018 | 0.062 | 0.034 | 0.001 | -0.025 | -0.037 | -0.022 | 0.03 | 0.061 | 0.009 | 0.054 | -0.254 (active) | 0.023 | 0.028 | -0.004
PRKCA (UniProt P17252) | 0.117 | 0.041 | 0.04 | -0.009 | 0.127 | 0.016 | -0.019 | -0.006 | 0.008 | -0.074 | 0.012 | -0.02 | -0.595 (active) | -0.039 | -0.02 | -0.035 | 0.104 | -0.015 | 0.011 | 0.064
PNPLA8 (UniProt Q9NP80) | 0.101 | 0.031 | 0.014 | -0.029 | 0.008 | 0 | 0.089 | 0.022 | 0.018 | 0.037 | -0.022 | -0.049 | 0.151 | -0.005 | -0.071 | -0.06 | 0.003 | 0.064 | -0.008 | 0.043
PSMD12 (UniProt O00232) | -0.064 | 0 | -0.017 | -0.003 | -0.023 | -0.016 | 0.009 | 0.066 | -0.042 | -0.049 | -0.055 | -0.022 | 0.03 | 0.004 | -0.01 | 0 | -0.251 (active) | 0.03 | 0.007 | 0.015
PC (UniProt P11498) | -0.037 | 0.101 | 0.117 | 0.056 | 0.047 | -0.042 | 0.042 | 0.031 | -0.022 | 0.012 | -0.024 | 0.04 | -0.151 | -0.02 | -0.038 | 0.183 | -0.037 | -0.016 | -0.081 | 0.15
PSMD8 (UniProt P48556) | -0.045 | -0.096 | -0.046 | 0.023 | -0.027 | -0.031 | 0.036 | 0.039 | 0.055 | -0.031 | -0.058 | -0.033 | 0.076 | -0.012 | 0.022 | 0.016 | -0.194 | 0.031 | 0.051 | -0.014
PEX16 isoform 2 (UniProt Q9Y5Y5) | 0.081 | -0.044 | 0.147 | 0.013 | 0.085 | 0.06 | 0.008 | -0.004 | -0.031 | 0.051 | -0.068 | -0.059 | -0.025 | -0.104 | -0.067 | -0.407 (active) | 0.033 | -0.052 | 0.03 | 0.136
PKN2 (UniProt Q16513) | 0.067 | 0.073 | -0.019 | -0.075 | 0.076 | -0.075 | 0.07 | -0.031 | -0.033 | -0.209 | -0.017 | -0.054 | -0.797 (active) | 0.085 | -0.042 | -0.051 | 0.085 | 0.141 | -0.025 | -0.016
PPP6R1 (UniProt Q9UPN7) | -0.022 | -0.017 | 0.013 | -0.004 | 0.025 | 0.012 | -0.022 | -0.039 | -0.014 | 0.033 | 0 | 0.009 | 0.039 | -0.01 | -0.031 | -0.077 | 0.038 | -0.047 | 0.003 | -0.041
